Structures are written as SMILES. Inconclusive results are not listed. A number with no mark means an inactive call. Calls of active or inactive are those of the source. Calls come from the whole dose curve.
% is set by controls: 0 for no effect and ±100 for the full control effect; potency is the fitted concentration of half-maximal effect.

The nature of this assay: p53 small molecule agonists, cell-based qHTS assay with human liver microsomes (AID 1963577).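 For activation: p53 response element beta-lactamase reporter cells with liver microsomes plus NADPH.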 The conditions noted are these: HCT-116 p53RE-bla with human liver microsomes, ratio, 16 h; series mostly up to 66 µM; activation: at the top concentration. The text has this: National Center for Advancing Translational Sciences [NCATS]
Division of Preclinical Innovation [DPI]
U.S. Environmental Protection Agency [EPA]
National Institutes of Environmental Health Sciences [NIEHS]
National Toxicology Program [NTP]
U.S. Food and Drug Administration [FDA]
p53, a tumor suppressor protein, is activated following cellular insult, including DNA damage and other cellular stresses. The activation of p53 regulates cell fate by inducing DNA repair, cell cycle arrest, apoptosis, or cellular senescence. The activation of p53, therefore, is a good indicator of DNA damage and other cellular stresses. […] The activation of the reporter gene under culture conditions can be detected by fluorescence intensity.
Tox21 Assay Protocol Summary:
The p53RE-bla cells were dispensed at 4,000cells/3ul/well in 1536-well black-clear bottom plates. After the assay plates were incubated at 37 C, 5% CO2 incubator for 5 hours, 23 nL of compounds dissolved in DMSO, positive controls or DMSO only was transferred to the assay plate. Following compound addition, 3 uL of human liver microsomes (XenoTech, Kansas City, KS) at final concentration of 0.5 mg/mL and 1uL of Beta-Nicotinamide adenine dinucleotide 2-phosphate (NADPH) at final concentration of 0.5 mg/mL were transferred to the assay plate. The plates were incubated at 37 C for 16 hours. 1 uL of LiveBLAzer detection mixture was added to each well and the plates were incubated at room temperature in the dark for 2 h.
Regarding `BrCCCCCCBr`, the “activation” value is -15.4%. Still for that read-out and setting: the value for `O=C(NC(=O)c1c(F)cccc1F)Nc1cc(Cl)c(F)c(Cl)c1F` was 4.26%. Take `COP(=S)(OC)Oc1c(Cl)cc(C)cc1Cl`: the Potency is 9.13 µM (active). Regarding `CC[C@]1(O)CC[C@H]2[C@@H]3CCC4=CCCC[C@@H]4[C@H]3CC[C@@]21C`, the “activation” value was -5.17% [at 30.3 µM].

As for `O=C1NCN(c2ccccc2)C12CCN(CC1COc3ccccc3O1)CC2` (stereo not given), the “activation” value is -6.59% [at 30.3 µM]. The same measure, in the same setting: the value for `O=C(OC1CCCCC1)c1ccccc1C(=O)OC1CCCCC1` was 0.364%.

`CCCCCCCCCCCCCC[P+](CCCCCC)(CCCCCC)CCCCCC` (tested in a mixture with another compound): the “activation” value is -8.47%. The same measure, in the same setting: with `CCC[CH2][Sn]([CH2]CCC)([CH2]CCC)[O][Sn]([CH2]CCC)([CH2]CCC)[CH2]CCC` the figure was -15.1% [at 5.99 µM]; with `Cc1nc(N)nc(N)n1`, 1.14%; with `CCOC(=O)c1ncn2c1CN(C)C(=O)c1c(I)cccc1-2`, -1.34% [at 30.3 µM]. For `CNNC`, the “activation” value was 3.21%.

Consider `CCOC(=O)C(Cl)Cc1cc(-n2nc(C)n(C(F)F)c2=O)c(F)cc1Cl` (stereo not given), for which the “activation” value was -4.81%.

In the case of `c1cc[c]([Sb]([c]2ccccc2)[c]2ccccc2)cc1`, the “activation” value is -15.8%.

`COc1cccc2c1cc([N+](=O)[O-])c1c(C(=O)O)cc3c(c12)OCO3`: the “activation” value is -4.1%. Consider `CC(C)(C)c1cc(O)ccc1O`, for which the Potency result is “inactive”. In the case of `CCC(COC(=O)c1cc(OC)c(OC)c(OC)c1)(c1ccccc1)N(C)C` (stereo not given), the “activation” value is -1.12% [at 30.3 µM]. For the compound `CCN1CCC2(CC1)COc1cc3c(cc12)N(C(=O)c1ccc(-c2ccc(-c4nnc(C)o4)cc2C)cc1)CC3`, the “activation” value was -15.2%. Still for that read-out and setting: the value for `O=C1C=CC(=O)c2ccccc21` was -2.02%; that for `CN(C)CCc1c[nH]c2cccc(O)c12` was 4.38%. Same read-out and setting: the value for `N#CC(Br)(Br)C(N)=O` was 4.33%; that for `CCc1cc(OC)c(C[C@H](C)N)cc1OC` was 1.07%. Still for that read-out and setting: the value for `Nc1ccccc1-c1ccccc1` was -1.5%; that for `Cc1cccc(OP(=O)(Oc2cccc(C)c2)Oc2cccc(C)c2)c1` was 4.5%; that for `II` was 2.02%. For the compound `c1cncc([C@@H]2CCCCN2)c1`, the “activation” value is -1.55%.

As to `CN=CNc1ccc(C)cc1C`, the “activation” value was 2.04%. As to `Cc1cc(C)c(C(=O)P(=O)(c2ccccc2)c2ccccc2)c(C)c1`, the “activation” value is -6.78%. As for `C=CCc1ccc(OC(=O)Cc2ccccc2)c(OC)c1`, the “activation” value was -6.01%.

As for `Cc1ccc(-c2c(Cl)nc(C#N)n2S(=O)(=O)N(C)C)cc1`, the “activation” value was -2.37%.

For `c1ccc(OCC2CO2)cc1` (stereo not given), the “activation” value was -2.35%. On the same count and under the same terms, the value for `O=C(Nc1ccccc1-c1ccc(Cl)cc1)c1cccnc1Cl` was -14.2%; that for `CCCCCl` was -0.186%. On the same count and under the same terms, with `O=C(CBr)Nc1ccc(Cl)cc1C(=O)c1ccccc1F` the figure was -1.19% [at 30.3 µM]; with `CCCSC(=O)N(CCC)CCC`, 4.92%; with `CC(=O)c1cc(C(C)(C)C)cc2c1CCC2(C)C`, -1.17%. Still for that read-out and setting: the value for `NS(=O)(=O)C(F)(F)C(F)(F)C(F)(F)C(F)(F)C(F)(F)C(F)(F)C(F)(F)C(F)(F)F` was 0.829%; that for `Oc1cc(Cl)c(Cl)c(Cl)c1Cl` was 2.37%; that for `CC(=O)OC1(c2ccccc2)CCN(CCc2ccccc2)CC1` was -3.96%. As for `NCCCNCCCN`, the “activation” value is -1.13%. As to `C[C@]12CC[C@H](O)C[C@H]1CC[C@@H]1[C@@H]2C[C@@H](O)[C@]2(C)[C@@H](C3=CC(=O)OC3)CC[C@]12O`, the “activation” value was -18.3%.

For the origin of these results see PubChem BioAssay (Tox21).
